GALK inhibitor – inhibitors of human galactokinase. Purified GALK, Kinase-Glo residual ATP luminescence. Potency, µM (highest dose often 57.5 µM), for the others: at the highest dose activity change, negative = inhibition, actives largely listed as inhibitors. P51570. AID 1868. actives 0.007% (n = 270,000)
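Human GALK (5 nM) with 35 uM ATP and 100 uM galactose in 20 mM HEPES pH 8.0, 5 mM MgCl2, 60 mM NaCl, 1 mM DTT, 0.01% BSA. After 1 h at room temperature, leftover ATP was read by Kinase-Glo Plus luminescence.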
TrxR1 inh – inhibitors of rat thioredoxin reductase 1 | O89049 | recombinant rTrxR1, NADPH fluorescence consumption, selenite substrate | Potency, µM (series often up to 114 µM), for the others: top-dose activity change, negative = inhibition, hits mostly inhibitors | actives 1% (n = 390,000) | AID 588453; further: nearly all actives have a fitted effect of over 65% in size
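Rat TrxR1 (90 nM in the dispensed reagent) was pre-reduced with 400 uM NADPH for 5 min at room temperature, then incubated with compound for 15 min. After 400 uM selenite was added, NADPH fluorescence (Ex 340/Em 450 nm) was followed for 8 min.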
TrxR1 substrate – is turned over as a substrate by rat TrxR1; O89049; purified TrxR1 substrate turnover, NADPH consumption readout; Potency, µM (highest dose often 114 µM), for inactives: at the highest dose activity change, negative = substrate turnover; actives 0.01% (n = 390,000); AID 588456; further: nearly all actives have a fitted effect of over 50% in size
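Rat TrxR1, dispensed at 90 nM, was prereduced with 400 uM NADPH (final) for 5 min at ~22 deg C, then incubated with compound 15 min before 400 uM selenite. A first-read NADPH fluorescence drop versus no-compound background flagged substrates.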
NPSR antag – neuropeptide S receptor (human) antagonism, cAMP | CHO-NPSR cells, cAMP TR-FRET, antagonist mode | actives 1% (n = 220,000) | Potency, µM (titrated, usually from 38.3 µM), without a hit: at the top dose activity change, negative = inhibition, most hits filed as inhibitors; further: nearly all actives have a fitted effect of over 50% in size
Target sequence (Q6W5P4 whole entry, looked up): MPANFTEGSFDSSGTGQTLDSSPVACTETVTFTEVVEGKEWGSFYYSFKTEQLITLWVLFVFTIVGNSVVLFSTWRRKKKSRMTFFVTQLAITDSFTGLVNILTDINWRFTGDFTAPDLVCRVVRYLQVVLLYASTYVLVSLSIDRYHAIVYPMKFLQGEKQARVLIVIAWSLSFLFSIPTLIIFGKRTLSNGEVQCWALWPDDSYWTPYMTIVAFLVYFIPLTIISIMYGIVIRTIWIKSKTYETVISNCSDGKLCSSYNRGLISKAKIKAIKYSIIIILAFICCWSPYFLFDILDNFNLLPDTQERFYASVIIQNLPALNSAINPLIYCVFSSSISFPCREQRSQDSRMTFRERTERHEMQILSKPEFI
An asterisk follows results filed as active; ? = inconclusive; · = no result shown; [ ] = remark or other dose. This is a sample that favours compounds with a hit; in the whole collection about 1.2% have one here. The call rests on the fitted dose curve; in most records, active means well fitted curve in the direction sought with a large enough effect; inconclusive means small, poorly fitted or top-dose-only effect, or another doubt; inactive means no such curve, though single readings can be large; an effect the other way counts as inactive or inconclusive. On the % scale 0 is the no-effect control and ±100 the full control effect; potency means the concentration at half of the fitted maximal effect.

SMILES	GALK inhibitor	TrxR1 inh	TrxR1 substrate	NPSR antag
Nc1c(N2CCCC2)cc(Cl)c2nonc12	1.8%	25.1µM*	-6.2%	5.4%[46.1 µM]
O=C(O)c1cccc(NC2=C(N3CCOCC3)C(=O)c3ccccc3C2=O)c1	-0.1%	?	10.6%	48.2%
CCOC(=O)c1cnc(Nc2nc3ccccc3o2)nc1CSC(=S)N(CC)CC	-1.3%	-21.8%[11.4 µM]	-6.7%[11.4 µM]	0.501µM*
O=C(CCl)Nc1ccccc1Sc1ccc(Cl)cc1	-0.5%	8.91µM*	-9.3%	?
CC(=O)N(c1ccc(Cl)cc1)c1cn(C(C)=O)c2ccccc12	7.4%	14.5%	1.7%	-16.1%
O=C(NC1CCCC1)c1ccc2nc[nH]c2c1	0.1%	22.6%[57.1 µM]	5.9%[57.1 µM]	-17.6%[46.1 µM]
O=C1CNC(=O)/C1=C\c1ccc(O)cc1	1.3%	20µM*	?	8.2%
CCOC(=O)C1=C(C)N=c2s/c(=C3/C(=O)Nc4ccccc43)c(=O)n2C1c1ccc(C)cc1 (stereo unspecified)	0.6%	44.7µM*	-19.3%	?
Oc1c(C(Nc2cccnc2)c2ccc(C(F)(F)F)cc2)ccc2cccnc12 (stereo unspecified)	·	?	-6.3%	·
O=C(O)c1ccc(N=NNc2cccc([N+](=O)[O-])c2)cc1	-2.3%	15.5%	-4.8%	-22.5%
C/C(=C\c1cccc(Br)c1)C(=O)c1c(C)cc(C)[nH]c1=O	6.7%	6.4%	-5.0%	·
COc1ccc(C2=C(C)C(=NCCCN3CCN(c4cc(C)ccc4C)CC3)NS2(=O)=O)cc1	·	14.2%	4.5%	·
Cc1[nH]c2ccccc2c1/C=C/c1ccnc2ccccc12	·	-18.8%	-0.9%	·
Cc1cc(Nc2cccc(C(F)(F)F)c2)nc2ccc(NC(=O)Cc3ccc(Cl)cc3)cc12	·	28.8%	39.6%	·
COc1ccc(OC)c(-c2noc(N3CCN(c4ccc(Cl)cc4)CC3)n2)c1	·	32.8%	9.4%	·
O=C(O)c1ccc(Cn2c(SCc3cc(=O)n4cc(Br)ccc4n3)nc3ccsc3c2=O)cc1	10.2%	·	·	10µM*
C=C[C@@H]1c2cc(C)ccc2N(S(=O)(=O)c2ccc(C)cc2)[C@H](c2ccc(C(C)(F)F)cc2)C1(C#N)C#N	·	28.8%	4.9%	·
Oc1c(Br)cc(C=Nc2ccc3nc(-c4ccccc4)[nH]c3c2)c(O)c1Br	-0.7%	0.7%[57.1 µM]	45.6%[57.1 µM]	10µM*
CC(C)(C)OC(=O)N1CCN(/[N+]([O-])=N/Oc2ccc([N+](=O)[O-])cc2[N+](=O)[O-])CC1	·	?	14.6%	·
O=C(N/N=C/c1ccc(N2CCCCC2)o1)c1ccccc1[N+](=O)[O-]	2.6%	10µM*	-1.7%	-21.8%
Cc1noc(/C=C/c2ccco2)c1S(=O)(=O)N1CCC(C(=O)N(C)Cc2ccccc2)CC1	0.6%	70.8µM*	-11.8%	?
O=C1/C(=C/C=C/c2ccco2)SC(=S)N1NS(=O)(=O)c1ccccc1	·	44.7µM*	-20.1%	-15.6%
O=C1Nc2ccccc2/C1=C/C(=O)c1cccs1	-2.0%	-66.9%	-5.1%	-24.7%[46.1 µM]
CN(C)c1ccc(C(=O)Oc2cc(O/N=[N+](\[O-])N(C)C)c([N+](=O)[O-])cc2[N+](=O)[O-])cc1	·	-15.4%	-4.8%	·
COc1ccc(C(=O)CC(=O)c2ccccc2)cc1	·	14.8%[11.4 µM]	-5.9%[57.1 µM]	·
SMILES	GALK inhibitor	TrxR1 inh	TrxR1 substrate	NPSR antag
COC(=O)c1cn[nH]c1NC(=S)Nc1ccccc1C	1.6%	0.794µM*	9.7%	-7.0%[46.1 µM]
COc1ccccc1/C=c1/[nH]c(=O)/c(=C\c2ccccc2OC)[nH]c1=O	·	13.9%	-1.3%	·
O=C(CCl)N(C/C=C/c1ccccc1)c1ccc2c(c1)OCCO2	0.8%	7.94µM*	1.5%[57.1 µM]	-41.0%
CCn1cc(C(=O)OCC(=O)Nc2cc(OC)cc(OC)c2)c(=O)c2ccc(C)nc21	·	14.0%	7.5%	·
O=C(NCCNC(=O)c1ccccc1)c1ccccc1	-0.9%	10.9%	4.8%	12.9%
O=C(Nc1ccccc1)c1nc(S(=O)(=O)Cc2ccccc2F)ncc1Cl	·	?	9.2%	·
Cc1ccc(C)c(NC(=O)C(=O)NCC2CCCN2S(=O)(=O)c2cccs2)c1 (stereo unspecified)	·	1.0%	-8.1%	·
O=C(NC1CCCc2ccccc21)c1cnn2c1NC(=C1CC1)C=C2C(F)F (stereo unspecified)	·	26.1%	0.8%	·
C#CCOCCOCCOCCNc1nc(N2CCN(C(=O)CCCCCCCCCCNC(=O)Cn3cc(CCCCCN)nn3)CC2)nc(N2CCN(C(=O)CCCCCCCCCCNC(=O)[C@@H](CCC(=O)O)n3cc(CCCCCN)nn3)CC2)n1	·	-56.2%	1.2%	·
COc1ccc(CNC(=O)Cc2ccc(NC(=O)N3CCSc4ncccc43)cc2)cc1	·	12.1%	-2.5%	·
Cc1ccc(O)c(NC(=O)CCS(=O)(=O)c2nc(-c3cccs3)cc(C(F)(F)F)n2)c1	·	20µM*	-2.7%	·
COc1ccccc1C(C[N+](=O)[O-])c1c(N)n(C)c(=O)n(C)c1=O (stereo unspecified)	·	?	2.6%	10µM*
CCOC(=O)C1CCN(Cc2ccc(O)c3ncccc23)CC1	-1.2%	7.08µM*	8.3%	2.51µM*
COc1ccc(CCn2c(=O)c3cccnc3n(CC(=O)Nc3ccc(C)c(F)c3)c2=O)cc1OC	·	0.5%	-4.2%	·
CC1CCCC(C)N1C(=O)COC(=O)/C=C/c1ccc(Br)o1 (stereo unspecified)	·	35.5µM*	-10.3%	·
CC[C@@]1(c2ccccc2OC)C(=O)N(C(=O)OC)N1C(=O)OC	·	?	6.0%[57.1 µM]	·
CC(C)=CCC/C(C)=C/CC/C(C)=C/CCC1(C)CCc2cc(O)ccc2O1 (stereo unspecified)	·	2.2%	-2.8%	·
COc1ccc(C2c3ccc(O)cc3Oc3ncn(Cc4ccco4)c(=N)c32)cc1 (stereo unspecified)	-0.1%	50.1µM*	5.9%	-38.5%
CN(C)CC(CCC(CN(C)C)C(=O)c1ccccc1)C(=O)c1ccccc1 (stereo unspecified)	-2.4%	2.82µM*	4.2%[57.1 µM]	1.7%[7.67 µM]
COc1ccc(C(=O)CCN2CCN(c3ccccc3F)CC2)cc1	1.6%	1.58µM*	3.9%	-9.4%
CC1(C)CC(=O)C=C(OC(=O)c2ccc(Cl)cc2)C1	-1.9%	4.47µM*	7.9%[57.1 µM]	-3.8%[46.1 µM]
CN(C)S(=O)(=O)c1ccc(C(=O)/C=C/c2cccnc2)cc1	13.4%	8.91µM*	3.4%[57.1 µM]	·
O=c1c(Cl)c(Cl)cnn1Cc1ccccc1Cl	0.7%	20µM*	4.6%	6.31µM*
